Results published in the supplement of paper PMC7156485.
Unmarked numbers belong to inactive results.
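Further: TDF is a line of transformed human dermal fibroblasts of mesenchymal origin.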

The compounds below were run on TDF (assay: H1.0 immunofluorescence intensity relative to DMSO (% of DMSO); higher = stronger H1.0 induction, active = 120 or more). Conditions: concentration: 10 µM; 24 h.
Method in brief: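 Six fields per well were imaged at ×10 after the cells were fixed in 3.7% formaldehyde and stained with a rabbit anti-H1.0 antibody, an AlexaFluor 647 secondary and DAPI. The HCC1569 and TDF cells had been plated at 800 per well in 384-well plates (RPMI, 10% FBS) and treated in triplicate with compounds at 10 µM for 24 h at 37 °C. The values are the median of replicates of H1.0 nuclear intensity or cell number, as percent of the plate control. Smoothing for positional effects was applied to HCC1569 data.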
For `CCN(C)C(=O)Oc1cccc(C(C)N(C)C)c1` (configuration not stated) [Rivastigmine], the H1.0 immunofluorescence intensity was 90.
Work on `COc1ccc2c(c1O)-c1c(OC)c(OC)cc3c1C(C2)N(C)CC3.Cl` (single isomer, unassigned; (+)) [(+)-Isocorydine hydrochloride] yielded an H1.0 immunofluorescence intensity of 94.5.
With `CN1CC(C(=O)NC2(C)OC3(O)C4CCCN4C(=O)C(Cc4ccccc4)N3C2=O)CC2c3cccc4[nH]cc(c34)CC21.CS(=O)(=O)O` (configuration not stated) [Dihydroergotamine mesylate] the H1.0 immunofluorescence intensity was 92.6.
`COC1CC(CC2CCC(C)C(C(C)C(=O)[O-])O2)OC2(OC(C)(C3CCC(C)(C4OC(C5OC(O)(CO)C(C)CC5C)CC4C)O3)CC2C)C1C.[Na+]` (configuration not stated) [Nigericin] was tested, and the H1.0 immunofluorescence intensity was 122 (active).
With `C=C1C(C)C2C(Cc3ccccc3)NC(=O)C23OC(=O)C=CC(O)CCCC(C)CC=CC3C1O` (configuration not stated) [Cytochalasin B] the H1.0 immunofluorescence intensity was 125 (active).
Compound `CCN(CC)C(=O)NC1C=C2c3cccc4[nH]cc(c34)CC2N(C)C1` (stereo not drawn) [S-(-)-Lisuride] has an H1.0 immunofluorescence intensity of 95.5.
`C=CCN1CC(C(=O)N(CCCN(C)C)C(=O)NCC)CC2c3cccc4[nH]cc(c34)CC21` (configuration not stated) [Cabergoline] showed an H1.0 immunofluorescence intensity of 96.1.
`CCC(C(N)=O)N1CCCC1=O` (configuration not stated) [Levetiracetam] was tested, and the H1.0 immunofluorescence intensity was 95.2.
With `Cc1sc2c(c1C)C(c1ccc(Cl)cc1)=N[C@@H](CC(N)=O)c1nnc(C)n1-2` the H1.0 immunofluorescence intensity was 141 (active).
With `CC1=C2C(=O)C3C(CC=C4CC(O)CCC43C)C2CCC12OC1CC(C)CNC1C2C` (configuration not stated) [Jervine] the H1.0 immunofluorescence intensity was 94.3.
Compound `NC(Cn1oc(=O)[nH]c1=O)C(=O)O` (configuration not stated) [Quisqualic acid] has an H1.0 immunofluorescence intensity of 102.
`c1cncc(C2CCCCN2)c1` (racemic) gave an H1.0 immunofluorescence intensity of 96.
In the case of `CC(C)(C)NCC(O)c1ccccc1Cl` (configuration not stated) [Tulobuterol], the H1.0 immunofluorescence intensity is reported as 90.7.
In the case of `Br.CN1C2CC(OC(=O)C(CO)c3ccccc3)CC1C1OC12` (single isomer, unassigned; (-)) [(-)-Scopolamine hydrobromide], the H1.0 immunofluorescence intensity is reported as 97.6.
`CCCN1CCCC(c2cccc(O)c2)C1.Cl` (stereo not drawn) [R(+)-3PPP hydrochloride] showed an H1.0 immunofluorescence intensity of 88.2.
`CC1OC(C[N+](C)(C)C)CC1O.[Cl-]` (racemic) gave an H1.0 immunofluorescence intensity of 96.4.
`Cc1cc(C2CCCN2C)on1` (configuration not stated) was tested, and the H1.0 immunofluorescence intensity was 90.2.
`Br.CN1CCc2cc(O)cc3c2C1Cc1ccc(O)c(O)c1-3` (stereo not drawn) [R(-)-2,10,11-Trihydroxyaporphine hybrobromide] was tested, and the H1.0 immunofluorescence intensity was 84.4.
`COC(=O)C(N)CCCN=C(N)N[N+](=O)[O-].Cl` [NG-Nitro-L-arginine methyl ester hydrochloride] was tested, and the H1.0 immunofluorescence intensity was 89.9.
`COc1cc(C=C(C#N)C#N)cc(O)c1O` [Tyrphostin AG 34] showed an H1.0 immunofluorescence intensity of 96.3.
With `CN1CC(NS(=O)(=O)N(C)C)CC2c3cccc4c3c(cn4C)CC21` (configuration not stated) [Mesulergine] the H1.0 immunofluorescence intensity was 93.4.
`Br.CCCN(CCC)C1CCc2cccc(O)c2C1` (stereo not drawn) [R-(+)-8-Hydroxy-DPAT hydrobromide] showed an H1.0 immunofluorescence intensity of 105.
`Br.COc1c2c(cc3c1OCO3)CCN(C)C2` [Hydrocotarnine HBr] showed an H1.0 immunofluorescence intensity of 104.
Compound `Br.C#CCOC(=O)C1=CCCN(C)C1` [Arecaidine propargyl ester hydrobromide] has an H1.0 immunofluorescence intensity of 93.1.
Compound `CC(N)Cc1cnc[nH]1.Cl.Cl` (stereo not drawn) [Histamine, R(-)-alpha-methyl-, dihydrochloride] has an H1.0 immunofluorescence intensity of 95.5.
In the case of `O=c1[nH]c2ccccc2n1CCCN1CCC(n2c(=O)[nH]c3cc(Cl)ccc32)CC1` [Domperidone], the H1.0 immunofluorescence intensity is reported as 94.7.
`C=CCN1CCC23c4c5ccc(O)c4OC2C(=O)CCC3(O)C1C5` (configuration not stated) [Naloxone] gave an H1.0 immunofluorescence intensity of 99.5.
`CCN1CC2(COC)C(O)CC(OC)C34C5CC6(O)C(OC)C(O)C(OC(C)=O)(C5C6OC(=O)c5ccccc5)C(C(OC)C23)C14` (configuration not stated) [Aconitine] showed an H1.0 immunofluorescence intensity of 96.5.
`CC(C)NCC(O)c1ccc(N)c(C#N)c1` (configuration not stated) [Cimaterol] gave an H1.0 immunofluorescence intensity of 87.7.
`CC1=CC(=O)C2=C(C)CC(O)C3C(C)C(=O)OC3C12` (configuration not stated) [Austricin] was tested, and the H1.0 immunofluorescence intensity was 96.7.
For `CCn1cnc2c(Nc3cccc(Cl)c3)nc(NC3CCCCC3N)nc21` (configuration not stated), the H1.0 immunofluorescence intensity was 141 (active).
`CCC(CO)NC(=O)C1C=C2c3cccc4c3c(cn4C)CC2N(C)C1.O=C(O)C=CC(=O)O` (configuration not stated) [Methysergide maleate] gave an H1.0 immunofluorescence intensity of 100.
